# Tests used:
# Test in all cases: DAPPL (digital affinity profiling via proximity ligation, sequencing); 10 mM Tris-HCl pH 7.5, 50 mM NaCl, 1 mM DTT, 4% glycerol, room temperature, 30 min; GST-TFs on glutathione beads, 16-mer random dsDNA library, 0.1% formaldehyde crosslink after washing; high values mean tight binding
# Conditions in all cases: protein: recombinant; tags: N-terminal GST; dsDNA, one strand shown
# FLI1 = target: T1, FLI1 (Homo sapiens, UniProt Q01543 1-452)
# T1 sequence: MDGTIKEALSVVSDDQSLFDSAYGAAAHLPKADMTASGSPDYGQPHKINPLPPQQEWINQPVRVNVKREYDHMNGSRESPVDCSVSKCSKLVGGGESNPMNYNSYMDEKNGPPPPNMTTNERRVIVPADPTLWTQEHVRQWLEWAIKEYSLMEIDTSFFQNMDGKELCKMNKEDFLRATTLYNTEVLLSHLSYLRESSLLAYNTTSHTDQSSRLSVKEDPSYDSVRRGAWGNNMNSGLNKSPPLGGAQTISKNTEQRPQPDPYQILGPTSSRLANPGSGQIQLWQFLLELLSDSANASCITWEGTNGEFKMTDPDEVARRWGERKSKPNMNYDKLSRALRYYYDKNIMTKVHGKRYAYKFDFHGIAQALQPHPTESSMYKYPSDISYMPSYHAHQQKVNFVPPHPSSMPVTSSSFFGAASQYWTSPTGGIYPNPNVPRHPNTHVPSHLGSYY
# Procedure, shortened: (§1)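 Binding signal is each hexamer's read frequency for a factor divided by its frequency in the tag-only sample. The factors were GST-fused human transcription factors from yeast, captured on glutathione beads, DNA-barcoded and pooled with that sample. Pools were incubated with 200 nmole of a random double-stranded 16-mer DNA library in Tris/NaCl/DTT/glycerol buffer at room temperature for 30 min, then washed, crosslinked with 0.1% formaldehyde, proximity-ligated with BsaI/T4 ligase (1 h, 37 °C), PCR-amplified and sequenced on an Illumina NextSeq500.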
# ELK1 = target: T2, ELK1 (Homo sapiens, UniProt P19419 1-428)
# T2 sequence: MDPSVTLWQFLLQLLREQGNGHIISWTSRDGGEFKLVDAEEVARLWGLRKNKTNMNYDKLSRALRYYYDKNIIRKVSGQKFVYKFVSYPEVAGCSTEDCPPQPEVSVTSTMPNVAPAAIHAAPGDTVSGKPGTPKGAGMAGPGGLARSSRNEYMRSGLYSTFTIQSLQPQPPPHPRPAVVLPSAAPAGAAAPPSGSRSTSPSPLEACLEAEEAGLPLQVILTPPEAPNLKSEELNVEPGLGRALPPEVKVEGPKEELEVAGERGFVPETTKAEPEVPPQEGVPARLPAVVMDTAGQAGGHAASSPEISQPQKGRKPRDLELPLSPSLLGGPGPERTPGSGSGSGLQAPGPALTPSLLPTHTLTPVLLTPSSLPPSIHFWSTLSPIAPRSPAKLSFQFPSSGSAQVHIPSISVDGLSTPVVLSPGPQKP
# Procedure, shortened: as §1
# GABPA = target: T3, GABPA (Homo sapiens, UniProt Q06546 1-454)
# T3 sequence: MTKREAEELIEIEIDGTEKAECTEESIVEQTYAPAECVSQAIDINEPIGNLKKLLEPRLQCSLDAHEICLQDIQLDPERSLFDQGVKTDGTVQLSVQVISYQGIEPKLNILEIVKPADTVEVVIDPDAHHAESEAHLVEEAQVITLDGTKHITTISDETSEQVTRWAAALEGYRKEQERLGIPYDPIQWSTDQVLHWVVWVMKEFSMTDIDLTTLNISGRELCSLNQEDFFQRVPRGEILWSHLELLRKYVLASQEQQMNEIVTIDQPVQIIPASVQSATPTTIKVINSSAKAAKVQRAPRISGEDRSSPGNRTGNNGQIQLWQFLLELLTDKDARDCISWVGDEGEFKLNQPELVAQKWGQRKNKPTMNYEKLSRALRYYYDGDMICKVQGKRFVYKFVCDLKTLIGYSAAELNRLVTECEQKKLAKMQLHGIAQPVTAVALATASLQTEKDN
# Procedure, shortened: as §1
# ERG = target: T4, ERG (Homo sapiens, UniProt P11308 1-479)
# T4 sequence: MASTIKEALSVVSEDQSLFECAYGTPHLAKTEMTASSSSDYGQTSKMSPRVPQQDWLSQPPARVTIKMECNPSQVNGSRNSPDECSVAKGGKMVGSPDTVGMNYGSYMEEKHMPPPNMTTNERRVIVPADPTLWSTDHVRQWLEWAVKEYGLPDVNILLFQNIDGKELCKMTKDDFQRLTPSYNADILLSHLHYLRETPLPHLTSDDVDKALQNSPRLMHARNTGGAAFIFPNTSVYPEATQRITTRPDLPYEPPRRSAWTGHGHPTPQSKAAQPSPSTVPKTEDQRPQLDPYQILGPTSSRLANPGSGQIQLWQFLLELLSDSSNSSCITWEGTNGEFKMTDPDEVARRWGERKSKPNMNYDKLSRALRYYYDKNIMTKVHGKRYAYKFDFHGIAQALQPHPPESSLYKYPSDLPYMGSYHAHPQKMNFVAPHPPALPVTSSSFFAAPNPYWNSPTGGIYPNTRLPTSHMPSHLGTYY
# Procedure, shortened: as §1
# ELF1 = ELF1 (Homo sapiens, UniProt P32519 1-619)
# Sequence of ELF1 (P32519 whole entry): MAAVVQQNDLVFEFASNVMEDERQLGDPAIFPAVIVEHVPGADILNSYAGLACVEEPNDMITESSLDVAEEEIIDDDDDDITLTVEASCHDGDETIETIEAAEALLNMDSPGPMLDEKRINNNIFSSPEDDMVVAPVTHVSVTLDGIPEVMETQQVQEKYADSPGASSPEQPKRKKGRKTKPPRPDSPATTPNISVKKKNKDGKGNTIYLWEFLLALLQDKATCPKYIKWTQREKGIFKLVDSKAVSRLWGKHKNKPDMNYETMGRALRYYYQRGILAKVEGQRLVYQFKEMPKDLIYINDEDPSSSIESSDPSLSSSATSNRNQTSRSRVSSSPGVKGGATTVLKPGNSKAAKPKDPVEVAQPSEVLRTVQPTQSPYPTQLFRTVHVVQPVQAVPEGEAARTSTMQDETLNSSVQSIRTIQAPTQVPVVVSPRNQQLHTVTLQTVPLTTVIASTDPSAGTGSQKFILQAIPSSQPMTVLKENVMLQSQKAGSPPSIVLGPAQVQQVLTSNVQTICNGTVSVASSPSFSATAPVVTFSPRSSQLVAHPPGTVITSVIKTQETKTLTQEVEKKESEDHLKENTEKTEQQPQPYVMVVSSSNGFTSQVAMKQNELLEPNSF
# Procedure, shortened: as §1
# EHF = target: T5, EHF (Homo sapiens, UniProt Q9NZC4 1-300)
# T5 sequence: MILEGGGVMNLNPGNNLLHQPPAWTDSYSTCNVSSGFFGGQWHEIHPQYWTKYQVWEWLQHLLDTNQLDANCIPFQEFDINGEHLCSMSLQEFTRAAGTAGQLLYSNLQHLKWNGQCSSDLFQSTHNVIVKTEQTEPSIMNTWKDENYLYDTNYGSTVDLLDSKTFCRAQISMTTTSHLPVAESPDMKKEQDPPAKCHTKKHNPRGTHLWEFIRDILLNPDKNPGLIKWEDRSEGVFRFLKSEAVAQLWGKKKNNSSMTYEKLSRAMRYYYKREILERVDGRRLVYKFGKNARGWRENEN
# Procedure, shortened: as §1
# SPI1 = SPI1 (Homo sapiens, UniProt P17947 1-270)
# Procedure, shortened: as §1
# SPIB = SPIB (Homo sapiens, UniProt Q01892 1-262)
# Sequence of SPIB (Q01892 whole entry): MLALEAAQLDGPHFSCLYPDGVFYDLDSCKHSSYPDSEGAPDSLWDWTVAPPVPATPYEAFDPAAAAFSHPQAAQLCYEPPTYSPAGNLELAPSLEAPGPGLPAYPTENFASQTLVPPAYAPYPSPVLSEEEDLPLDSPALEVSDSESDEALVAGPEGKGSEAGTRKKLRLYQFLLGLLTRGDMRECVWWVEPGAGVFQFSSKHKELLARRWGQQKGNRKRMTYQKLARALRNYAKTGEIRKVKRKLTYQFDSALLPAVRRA
# Procedure, shortened: as §1
# ELK3 = target: T6, ELK3 (Homo sapiens, UniProt P41970 1-407)
# T6 sequence: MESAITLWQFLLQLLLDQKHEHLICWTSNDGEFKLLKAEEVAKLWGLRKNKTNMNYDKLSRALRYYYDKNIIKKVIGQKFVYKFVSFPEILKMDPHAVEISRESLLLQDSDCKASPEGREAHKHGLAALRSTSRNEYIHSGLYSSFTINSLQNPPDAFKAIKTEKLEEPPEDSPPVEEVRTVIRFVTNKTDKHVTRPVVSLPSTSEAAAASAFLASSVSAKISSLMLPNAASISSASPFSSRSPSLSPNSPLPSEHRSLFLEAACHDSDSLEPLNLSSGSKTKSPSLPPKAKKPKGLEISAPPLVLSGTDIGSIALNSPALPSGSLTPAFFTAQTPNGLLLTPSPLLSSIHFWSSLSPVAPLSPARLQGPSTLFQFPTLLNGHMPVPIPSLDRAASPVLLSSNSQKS
# Procedure, shortened: as §1
sequence,measurement,setting,value
CTTTTA,binding signal,FLI1,"1.41 fold enrichment (6-mer frequency, TF over GST control)"
same,binding signal,ELK1,"1.28 fold enrichment (6-mer frequency, TF over GST control)"
same,binding signal,GABPA,"1.41 fold enrichment (6-mer frequency, TF over GST control)"
same,binding signal,ERG,"1.28 fold enrichment (6-mer frequency, TF over GST control)"
same,binding signal,ELF1,"1.29 fold enrichment (6-mer frequency, TF over GST control)"
same,binding signal,EHF,"1.28 fold enrichment (6-mer frequency, TF over GST control)"
same,binding signal,SPI1,"1.4 fold enrichment (6-mer frequency, TF over GST control)"
same,binding signal,SPIB,"1.35 fold enrichment (6-mer frequency, TF over GST control)"
same,binding signal,ELK3,"1.4 fold enrichment (6-mer frequency, TF over GST control)"
